Measurements published in the supplement of paper PMC8728848.
The sample as a whole holds a higher share of the strongest signals than the screen did.

Columns and labels:
Test in all cases: glycan array binding signal (z-score within array); higher = stronger binding
Details in all cases: glycan notation: IUPAC condensed, linker removed
[1] = biological target: Fuc(a1-2)Gal(b1-3)GalNAc(a1-3)[Fuc(a1-2)]Gal(b1-4)GlcNAc
Outline: (§1)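 Glycan array data were curated from 3228 arrays in the Consortium for Functional Glycomics database and kept only where the protein sequence was available. Glycan names were converted to IUPAC-condensed notation, and columns mapping to the same glycan were averaged. The binding signal is a within-array Z-score, averaged across arrays of the same protein sequence at different concentrations or buffers and across linkers. Negative Z-scores can be read as non-binding.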

[2] = biological target: Fuc(a1-2)Gal(b1-3)GlcNAc(b1-3)[Fuc(a1-2)Gal(b1-3)GlcNAc(b1-6)]GalNAc
Outline: as §1

[3] = biological target: Fuc(a1-2)Gal(b1-4)[Fuc(a1-3)]GlcNAc(b1-3)Gal(b1-4)[Fuc(a1-3)]GlcNAc(b1-3)Gal(b1-4)[Fuc(a1-3)]GlcNAc
Outline: as §1

[4] = biological target: Fuc(a1-2)Gal(b1-4)[Fuc(a1-3)]GlcNAc(b1-3)[Neu5Ac(a2-6)Gal(b1-4)GlcNAc(b1-6)]Gal(b1-4)Glc
Outline: as §1

Fuc(a1-2)Gal6S(b1-4)Glc = biological target: Fuc(a1-2)Gal6S(b1-4)Glc
Outline: as §1

[5] = biological target: Fuc(a1-2)[Gal(a1-3)]Gal(b1-3)GalNAc
Outline: as §1

[6] = biological target: Fuc(a1-2)[Gal(a1-3)]Gal(b1-3)GlcNAc(b1-2)Man(a1-3)[Fuc(a1-2)[Gal(a1-3)]Gal(b1-3)GlcNAc(b1-2)Man(a1-6)]Man(b1-4)GlcNAc(b1-4)GlcNAc
Outline: as §1

[7] = biological target: Fuc(a1-2)[Gal(a1-3)]Gal(b1-4)GlcNAc(b1-3)[Fuc(a1-2)[Gal(a1-3)]Gal(b1-4)GlcNAc(b1-6)]GalNAc
Outline: as §1

[8] = biological target: Fuc(a1-2)[Gal(a1-3)]Gal(b1-4)[Fuc(a1-3)]GlcNAc(b1-3)GalNAc
Outline: as §1

[9] = biological target: Fuc(a1-2)[GalNAc(a1-3)]Gal(b1-3)GlcNAc
Outline: as §1

[10] = biological target: Fuc(a1-3)[Gal(b1-4)]GlcNAc(b1-2)Man
Outline: as §1

[11] = biological target: Fuc(a1-3)[Gal(b1-4)]GlcNAc(b1-6)GalNAc
Outline: as §1

[12] = biological target: Fuc(a1-3)[GalNAc(b1-4)]GlcNAc
Outline: as §1

[13] = biological target: Gal(a1-3)Gal(b1-4)GlcNAc(b1-3)GalNAc
Outline: as §1

[14] = biological target: Gal(a1-3)[Gal(a1-4)]Gal(b1-4)GlcNAc
Outline: as §1

[15] = biological target: Gal(b1-3)GalNAc(a1-3)[Fuc(a1-2)]Gal(b1-4)GlcNAc
Outline: as §1

[16] = biological target: Gal(b1-3)GlcNAc(b1-2)[Gal(b1-3)GlcNAc(b1-6)]Man(a1-6)[Gal(b1-3)GlcNAc(b1-2)Man(a1-3)]Man(b1-4)GlcNAc(b1-4)GlcNAc
Outline: as §1

[17] = biological target: Gal(b1-3)GlcNAc(b1-6)GalNAc
Outline: as §1

[18] = biological target: Gal(b1-3)[Fuc(a1-4)]GlcNAc(b1-6)GalNAc
Outline: as §1

[19] = biological target: Gal(b1-4)GalNAc(a1-3)[Fuc(a1-2)]Gal(b1-4)GlcNAc
Outline: as §1

[20] = biological target: Gal(b1-4)GlcNAc(b1-2)Man(a1-6)Man(b1-4)GlcNAc(b1-4)GlcNAc
Outline: as §1

[21] = biological target: Gal(b1-4)GlcNAc(b1-3)Gal(b1-4)GlcNAc(b1-2)Man(a1-3)[Gal(b1-4)GlcNAc(b1-3)Gal(b1-4)GlcNAc(b1-2)Man(a1-6)]Man(b1-4)GlcNAc(b1-4)GlcNAc
Outline: as §1

[22] = biological target: Gal(b1-4)GlcNAc(b1-3)Gal(b1-4)GlcNAc(b1-2)[Gal(b1-4)GlcNAc(b1-3)Gal(b1-4)GlcNAc(b1-6)]Man(a1-6)[Gal(b1-4)GlcNAc(b1-3)Gal(b1-4)GlcNAc(b1-2)Man(a1-3)]Man(b1-4)GlcNAc(b1-4)GlcNAc
Outline: as §1

[23] = biological target: Gal(b1-4)GlcNAc(b1-3)Gal(b1-4)GlcNAc(b1-2)[Gal(b1-4)GlcNAc(b1-3)Gal(b1-4)GlcNAc(b1-6)]Man(a1-6)[Gal(b1-4)GlcNAc(b1-3)Gal(b1-4)GlcNAc(b1-2)Man(a1-3)]Man(b1-4)GlcNAc(b1-4)[Fuc(a1-6)]GlcNAc
Outline: as §1

[24] = biological target: Gal(b1-4)GlcNAc(b1-3)Gal(b1-4)GlcNAc(b1-3)Gal(b1-4)GlcNAc(b1-3)Gal(b1-4)GlcNAc(b1-2)[Gal(b1-4)GlcNAc(b1-3)Gal(b1-4)GlcNAc(b1-3)Gal(b1-4)GlcNAc(b1-3)Gal(b1-4)GlcNAc(b1-6)]Man(a1-6)[Gal(b1-4)GlcNAc(b1-3)Gal(b1-4)GlcNAc(b1-3)Gal(b1-4)GlcNAc(b1-3)Gal(b1-4)GlcNAc(b1-2)Man(a1-3)]Man(b1-4)GlcNAc(b1-4)[Fuc(a1-6)]GlcNAc
Outline: as §1

[25] = biological target: Gal(b1-4)GlcNAc(b1-3)Gal(b1-4)GlcNAc(b1-3)Gal(b1-4)GlcNAc(b1-3)Gal(b1-4)GlcNAc(b1-3)Gal(b1-4)GlcNAc(b1-2)[Gal(b1-4)GlcNAc(b1-3)Gal(b1-4)GlcNAc(b1-3)Gal(b1-4)GlcNAc(b1-3)Gal(b1-4)GlcNAc(b1-3)Gal(b1-4)GlcNAc(b1-6)]Man(a1-6)[Gal(b1-4)GlcNAc(b1-3)Gal(b1-4)GlcNAc(b1-3)Gal(b1-4)GlcNAc(b1-3)Gal(b1-4)GlcNAc(b1-3)Gal(b1-4)GlcNAc(b1-2)Man(a1-3)]Man(b1-4)GlcNAc(b1-4)[Fuc(a1-6)]GlcNAc
Outline: as §1

[26] = biological target: Gal(b1-4)GlcNAc(b1-6)Gal(b1-4)GlcNAc
Outline: as §1

Gal3S(b1-3)GlcNAc = biological target: Gal3S(b1-3)GlcNAc
Outline: as §1

Gal3S4S(b1-4)GlcNAc = biological target: Gal3S4S(b1-4)GlcNAc
Outline: as §1

B1: PX9961C-bth-497-22-497 (Bacteroides thetaiotaomicron) (protein)
chain: DWLDLNTTSSVETGQAIVTLDDAQIALNGIYRLASGHSYYGDNYWYYGDCRAADVQARITKGDGKRVSPYYEYNVLASDNLNIVLPWNTVYKVIRQTNNLIQKIESGSIQSSDTKELNRIKSEALVMRGLSLFNLTRLFGMPYTNDKGASLGVPIETSPSDPTHKPSRSTVAQCYEQVVSDMSNALSGLRQETSNGYINYWAAQALLSRVYLNMGEYQKAYDAATDVIKNNGGRYQLYSYEEYPNVWGQDFQSESLFELYITLSEPSGGTGGEGAPMVYANEATVDWNNLILSEDFLNLLNEDPKDVRHCLTKESVIENNTGLPAAAMHEKVYLAKFPGKTGDDPKTNNICIIRLSEVYLNAAEAGLKKGTDIEEAQGYLNDIISRRTTDTSQQVSTETFTLDRILKERRKELVGEGEVFYDYLRNGLAIERKGSWHLETLKASNAQKIEATDLRIALPIPQSEIDANPNIQQNPR
glycan array binding signal (z-score) [1]: -0.6 | glycan array binding signal (z-score) [2]: 0.12 | glycan array binding signal (z-score) [3]: -0.517 | glycan array binding signal (z-score) [4]: -0.648 | glycan array binding signal (z-score) (Fuc(a1-2)Gal6S(b1-4)Glc): -0.078 | glycan array binding signal (z-score) [5]: -0.3 | glycan array binding signal (z-score) [6]: 1.08 | glycan array binding signal (z-score) [7]: -0.459 | glycan array binding signal (z-score) [8]: -0.284 | glycan array binding signal (z-score) [9]: -0.776 | glycan array binding signal (z-score) [10]: 1.56 | glycan array binding signal (z-score) [11]: 0.511 | glycan array binding signal (z-score) [12]: 0.598 | glycan array binding signal (z-score) [13]: -0.646 | glycan array binding signal (z-score) [14]: 2.48 | glycan array binding signal (z-score) [15]: -0.307 | glycan array binding signal (z-score) [16]: 14.1 | glycan array binding signal (z-score) [17]: -0.427 | glycan array binding signal (z-score) [18]: -0.101 | glycan array binding signal (z-score) [19]: -0.203 | glycan array binding signal (z-score) [20]: -0.302 | glycan array binding signal (z-score) [21]: 1.26 | glycan array binding signal (z-score) [22]: 2.36 | glycan array binding signal (z-score) [23]: 2.08 | glycan array binding signal (z-score) [24]: -0.171 | glycan array binding signal (z-score) [25]: 7.33 | glycan array binding signal (z-score) [26]: -0.211 | glycan array binding signal (z-score) (Gal3S(b1-3)GlcNAc): -0.219 | glycan array binding signal (z-score) (Gal3S4S(b1-4)GlcNAc): 0.105
